About 8,800 targets were measured; listed, in parts, are those with a hit and a random draw of the rest. About 0.5% of all pairs of compound and target were hits.
Key:
Test in all cases: log2 fold change, soluble protein after heating vs DMSO (PISA); higher = thermal stabilisation; K562 lysate, 10 uM; active = over 0.2 and 3.5 SD of the protein, either way, in both replicates (recomputed)
[1] = compound: Cc1cn(-c2cc(NC(=O)c3ccc(C)c(Nc4nccc(-c5cccnc5)n4)c3)cc(C(F)(F)F)c2)cn1 [nilotinib]
Summary of the method: (§1)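 Soluble protein was defined as the supernatant remaining after 21,000xg for 90 min, following pooling of heated aliquots and adjustment to 0.5% NP-40 at 4°C. Before that, crude K562 extract at 1 mg/mL protein in PBS pH 7.4 with 1 mM MgCl2 was treated with 10 μM compound for 30 min and heated for 3 min across 48°C-58°C. Quantification used TMTpro 16plex LC-MS/MS with channel sums equalised, and values are log-two fold changes in thermal stability relative to solvent controls from duplicates.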

[2] = compound: Cc1nc(Nc2n[nH]c3c2CN(C(=O)N[C@H](CN(C)C)c2ccccc2)C3(C)C)c2sccc2n1
Summary of the method: as §1

[3] = compound: Cc1nc(Nc2ncc(C(=O)Nc3c(C)cccc3Cl)s2)cc(N2CCN(CCO)CC2)n1 [dasatinib]
Summary of the method: as §1

[4] = compound: Cc1ncc(-c2ccnc(Nc3ccc(S(C)(=O)=O)cc3)n2)n1C(C)C
Summary of the method: as §1

[5] = compound: Cn1cc(-c2ccc3c(c2)CCN3C(=O)Cc2cccc(C(F)(F)F)c2)c2c(N)ncnc21
Summary of the method: as §1

[6] = compound: Cn1cc(CNCC2CCN(c3ncc(C(=O)NO)cn3)CC2)c2ccccc21 [quisinostat]
Summary of the method: as §1

[7] = compound: Cn1cncc1[C@@](N)(c1ccc(Cl)cc1)c1ccc2c(c1)c(-c1cccc(Cl)c1)cc(=O)n2C [tipifarnib]
Summary of the method: as §1

[8] = compound: NC(=O)Nc1cc(-c2cccc(F)c2)sc1C(=O)N[C@H]1CCCNC1
Summary of the method: as §1

[9] = compound: NC(=O)c1cnc(N[C@@H]2CCCC[C@@H]2N)nc1Nc1cccc(-n2nccn2)c1
Summary of the method: as §1

[10] = compound: NC1(c2ccc(-c3nc4ccn5c(=O)[nH]nc5c4cc3-c3ccccc3)cc2)CCC1
Summary of the method: as §1

[11] = compound: O=C(CCCCCCC(=O)Nc1ccccc1)NO [vorinostat]
Summary of the method: as §1

[12] = compound: O=C(O)c1ccc2c(c1)nc(Nc1cccc(Cl)c1)c1ccncc12 [silmitasertib]
Summary of the method: as §1

[13] = compound: O=C1NC(=O)C(c2cnc3ccccn23)=C1c1cn2c3c(cc(F)cc13)CN(C(=O)N1CCCCC1)CC2
Summary of the method: as §1

[14] = compound: NCC(=O)Nc1ccc(-n2nc(C(F)(F)F)cc2-c2ccc3c(ccc4ccccc43)c2)cc1
Summary of the method: as §1

[15] = compound: c1cn2cc(-c3ccc4cn[nH]c4c3)nc(Nc3ccc(N4CCOCC4)cc3)c2n1 [entospletinib]
Summary of the method: as §1

Measured: log2 fold change

HMGA1 isoform 2 (UniProt P17096)
inactive: [1] 0.209 | [2] 0.014 | [3] 0.091 | [4] 0.395 | [5] -0.099 | [6] 0.289 | [7] 0.168 | [8] -0.018 | [9] -0.064 | [10] -0.101 | [11] 0.205 | [12] -0.047 | [13] 0.128

HYDIN (UniProt Q4G0P3)
Sequence of UniProt Q4G0P3 (Q4G0P3 whole entry, looked up): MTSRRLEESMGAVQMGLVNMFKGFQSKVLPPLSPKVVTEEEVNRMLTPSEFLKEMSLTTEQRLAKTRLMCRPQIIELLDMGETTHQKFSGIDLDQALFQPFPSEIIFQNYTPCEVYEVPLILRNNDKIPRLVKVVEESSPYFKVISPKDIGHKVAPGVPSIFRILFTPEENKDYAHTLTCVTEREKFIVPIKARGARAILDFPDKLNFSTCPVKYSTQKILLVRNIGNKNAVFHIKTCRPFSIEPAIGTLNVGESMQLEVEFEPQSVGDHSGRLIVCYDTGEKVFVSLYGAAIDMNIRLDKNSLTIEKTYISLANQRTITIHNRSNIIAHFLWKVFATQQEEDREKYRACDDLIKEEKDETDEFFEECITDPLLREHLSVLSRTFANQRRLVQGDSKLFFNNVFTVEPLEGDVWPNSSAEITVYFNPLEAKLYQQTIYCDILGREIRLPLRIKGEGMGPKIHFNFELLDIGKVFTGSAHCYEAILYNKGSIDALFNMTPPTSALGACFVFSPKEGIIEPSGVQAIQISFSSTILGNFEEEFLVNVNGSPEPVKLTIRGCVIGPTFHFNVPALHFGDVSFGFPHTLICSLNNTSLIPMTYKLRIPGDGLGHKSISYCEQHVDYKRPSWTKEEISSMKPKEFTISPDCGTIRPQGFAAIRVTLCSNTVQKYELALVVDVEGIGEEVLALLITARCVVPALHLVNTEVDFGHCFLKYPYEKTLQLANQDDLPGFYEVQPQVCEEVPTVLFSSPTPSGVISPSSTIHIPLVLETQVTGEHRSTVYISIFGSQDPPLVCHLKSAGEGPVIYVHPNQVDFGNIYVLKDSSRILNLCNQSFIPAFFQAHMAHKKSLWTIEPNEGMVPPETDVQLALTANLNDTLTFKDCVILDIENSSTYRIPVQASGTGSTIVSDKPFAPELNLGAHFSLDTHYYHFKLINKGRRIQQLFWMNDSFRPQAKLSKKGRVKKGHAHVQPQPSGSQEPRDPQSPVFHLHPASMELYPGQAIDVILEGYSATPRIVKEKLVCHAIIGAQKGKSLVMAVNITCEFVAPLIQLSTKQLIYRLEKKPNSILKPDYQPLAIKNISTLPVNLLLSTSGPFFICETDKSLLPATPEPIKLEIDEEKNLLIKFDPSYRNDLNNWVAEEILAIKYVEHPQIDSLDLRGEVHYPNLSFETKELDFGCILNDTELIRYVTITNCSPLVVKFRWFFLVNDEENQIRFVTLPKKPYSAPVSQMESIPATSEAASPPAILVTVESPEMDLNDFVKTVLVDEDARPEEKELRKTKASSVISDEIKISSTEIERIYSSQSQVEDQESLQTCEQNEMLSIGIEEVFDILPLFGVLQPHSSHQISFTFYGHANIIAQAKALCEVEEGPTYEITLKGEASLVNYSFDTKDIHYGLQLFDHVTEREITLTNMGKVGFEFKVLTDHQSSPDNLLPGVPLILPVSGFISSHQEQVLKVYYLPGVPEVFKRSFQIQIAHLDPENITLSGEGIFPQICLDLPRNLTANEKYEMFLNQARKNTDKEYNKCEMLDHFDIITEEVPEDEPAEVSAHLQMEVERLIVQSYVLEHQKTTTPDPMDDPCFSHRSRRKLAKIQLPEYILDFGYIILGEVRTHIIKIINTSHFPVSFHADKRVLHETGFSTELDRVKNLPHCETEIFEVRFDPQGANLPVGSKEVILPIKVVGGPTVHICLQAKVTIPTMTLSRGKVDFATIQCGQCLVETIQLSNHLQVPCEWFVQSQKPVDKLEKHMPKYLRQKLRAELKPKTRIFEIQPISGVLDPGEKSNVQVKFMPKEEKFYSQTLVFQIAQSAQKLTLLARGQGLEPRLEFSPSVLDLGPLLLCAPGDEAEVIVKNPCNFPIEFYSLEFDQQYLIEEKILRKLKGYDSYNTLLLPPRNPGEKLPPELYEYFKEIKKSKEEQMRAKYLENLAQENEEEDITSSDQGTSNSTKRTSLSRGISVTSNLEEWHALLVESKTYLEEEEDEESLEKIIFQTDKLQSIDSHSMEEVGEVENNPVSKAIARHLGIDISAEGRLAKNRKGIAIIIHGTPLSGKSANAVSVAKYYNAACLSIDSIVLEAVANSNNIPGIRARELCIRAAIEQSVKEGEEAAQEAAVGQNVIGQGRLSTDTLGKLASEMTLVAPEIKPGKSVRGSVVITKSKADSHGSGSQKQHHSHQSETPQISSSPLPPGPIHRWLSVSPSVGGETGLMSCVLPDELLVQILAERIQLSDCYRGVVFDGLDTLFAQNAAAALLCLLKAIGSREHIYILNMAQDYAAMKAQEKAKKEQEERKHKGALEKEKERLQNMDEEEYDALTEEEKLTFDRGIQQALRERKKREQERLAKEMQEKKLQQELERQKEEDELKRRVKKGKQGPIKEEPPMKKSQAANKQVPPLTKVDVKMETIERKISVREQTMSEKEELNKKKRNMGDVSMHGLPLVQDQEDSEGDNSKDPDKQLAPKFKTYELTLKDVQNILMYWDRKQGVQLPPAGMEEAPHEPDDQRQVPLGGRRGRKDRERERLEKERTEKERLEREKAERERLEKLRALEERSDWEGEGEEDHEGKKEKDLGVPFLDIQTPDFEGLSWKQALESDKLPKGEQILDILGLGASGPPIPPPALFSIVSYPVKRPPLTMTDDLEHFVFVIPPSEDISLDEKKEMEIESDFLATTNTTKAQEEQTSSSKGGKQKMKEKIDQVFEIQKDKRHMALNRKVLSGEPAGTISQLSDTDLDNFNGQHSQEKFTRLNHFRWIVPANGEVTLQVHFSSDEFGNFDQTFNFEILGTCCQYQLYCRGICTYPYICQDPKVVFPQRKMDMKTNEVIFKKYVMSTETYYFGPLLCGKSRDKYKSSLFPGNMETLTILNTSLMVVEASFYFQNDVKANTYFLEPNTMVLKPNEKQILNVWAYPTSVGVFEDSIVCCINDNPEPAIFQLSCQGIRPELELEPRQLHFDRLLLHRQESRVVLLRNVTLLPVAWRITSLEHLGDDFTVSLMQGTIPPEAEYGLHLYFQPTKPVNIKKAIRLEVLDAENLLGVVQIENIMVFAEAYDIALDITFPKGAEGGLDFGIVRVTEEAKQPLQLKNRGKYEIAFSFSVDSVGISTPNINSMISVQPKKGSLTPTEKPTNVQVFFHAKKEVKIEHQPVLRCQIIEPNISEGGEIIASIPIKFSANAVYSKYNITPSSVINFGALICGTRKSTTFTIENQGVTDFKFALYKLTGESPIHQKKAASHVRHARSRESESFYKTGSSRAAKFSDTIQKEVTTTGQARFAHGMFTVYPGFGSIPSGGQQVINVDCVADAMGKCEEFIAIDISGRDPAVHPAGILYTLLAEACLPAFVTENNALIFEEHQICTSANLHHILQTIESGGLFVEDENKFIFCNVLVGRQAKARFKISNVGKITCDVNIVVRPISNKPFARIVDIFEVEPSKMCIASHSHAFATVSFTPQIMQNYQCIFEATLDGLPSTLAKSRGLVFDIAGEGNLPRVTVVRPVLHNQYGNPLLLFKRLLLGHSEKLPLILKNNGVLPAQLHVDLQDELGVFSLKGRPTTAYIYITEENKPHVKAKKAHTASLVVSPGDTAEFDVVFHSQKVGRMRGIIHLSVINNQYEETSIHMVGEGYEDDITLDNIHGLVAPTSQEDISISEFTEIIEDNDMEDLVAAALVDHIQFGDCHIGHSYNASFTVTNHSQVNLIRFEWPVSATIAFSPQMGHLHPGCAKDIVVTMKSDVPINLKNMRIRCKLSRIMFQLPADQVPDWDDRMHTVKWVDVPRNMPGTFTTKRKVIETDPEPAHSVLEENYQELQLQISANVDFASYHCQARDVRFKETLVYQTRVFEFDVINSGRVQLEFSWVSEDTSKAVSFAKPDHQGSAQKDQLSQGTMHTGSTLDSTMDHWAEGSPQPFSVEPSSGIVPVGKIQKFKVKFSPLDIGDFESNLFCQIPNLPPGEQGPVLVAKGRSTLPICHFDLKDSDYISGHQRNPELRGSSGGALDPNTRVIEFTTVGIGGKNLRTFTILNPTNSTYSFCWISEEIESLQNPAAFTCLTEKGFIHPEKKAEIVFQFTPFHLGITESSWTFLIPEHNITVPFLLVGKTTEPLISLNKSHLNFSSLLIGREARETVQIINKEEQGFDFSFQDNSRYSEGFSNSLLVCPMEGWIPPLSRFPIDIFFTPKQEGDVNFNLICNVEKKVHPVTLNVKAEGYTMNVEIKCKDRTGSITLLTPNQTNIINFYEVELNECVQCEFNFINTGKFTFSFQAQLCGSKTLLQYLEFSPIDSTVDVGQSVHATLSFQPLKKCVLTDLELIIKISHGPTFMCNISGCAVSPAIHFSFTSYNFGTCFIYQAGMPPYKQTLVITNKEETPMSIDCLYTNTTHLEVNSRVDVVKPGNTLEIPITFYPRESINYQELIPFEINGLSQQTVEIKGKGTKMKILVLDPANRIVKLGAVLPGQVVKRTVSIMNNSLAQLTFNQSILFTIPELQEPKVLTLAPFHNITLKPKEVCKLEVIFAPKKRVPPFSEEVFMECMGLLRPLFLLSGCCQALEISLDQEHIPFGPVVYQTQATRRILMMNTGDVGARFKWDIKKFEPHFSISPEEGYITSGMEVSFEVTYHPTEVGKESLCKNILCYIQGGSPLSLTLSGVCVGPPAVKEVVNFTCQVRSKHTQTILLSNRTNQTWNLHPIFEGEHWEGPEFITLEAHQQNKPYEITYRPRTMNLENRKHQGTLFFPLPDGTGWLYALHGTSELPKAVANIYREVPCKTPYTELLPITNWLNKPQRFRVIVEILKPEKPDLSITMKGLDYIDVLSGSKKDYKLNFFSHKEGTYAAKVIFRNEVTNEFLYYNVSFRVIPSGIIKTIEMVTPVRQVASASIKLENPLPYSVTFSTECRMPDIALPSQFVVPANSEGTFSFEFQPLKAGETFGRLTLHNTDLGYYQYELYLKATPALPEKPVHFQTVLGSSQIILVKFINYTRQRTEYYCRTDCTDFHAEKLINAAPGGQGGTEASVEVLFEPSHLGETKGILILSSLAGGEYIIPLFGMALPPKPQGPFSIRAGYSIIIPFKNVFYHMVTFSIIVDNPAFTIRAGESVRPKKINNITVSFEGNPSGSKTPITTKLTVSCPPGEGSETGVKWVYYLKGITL
inactive: [3] -0.034 | [5] 0.219 | [9] -0.282 | [14] 0.028 | [15] -0.005

ITM2B (UniProt Q9Y287)
inactive: [1] 0.012 | [2] -0.028 | [3] 0.023 | [4] -0.002 | [5] -0.031 | [6] 0.015 | [7] -0.012 | [8] 0.018 | [10] -0.024 | [14] -0.101 | [11] 0.141 | [12] 0.013 | [13] 0.004

GPA33 (UniProt Q99795)
inactive: [1] -0.085 | [2] -0.093 | [3] -0.077 | [4] -0.023 | [5] -0.09 | [7] 0.022 | [9] -0.045 | [10] 0.047 | [14] 0.041 | [11] 0.14 | [12] 0.051 | [15] 0.017
